Measured values as given in the supplement of paper PMC3334620.
Whole data set: some 33,000 sequences, median “E-score (-0.5 to 0.5)” near -0.0034, cut for the highest 2% near 0.25. The full list was thinned out, with the highest values kept by preference.

target: T1, Yap3 (UniProt P38749); experiment: PBM E-score (8-mer binding enrichment) (E-score (-0.5 to 0.5)); higher = stronger / more preferred TF binding; conditions: protein concentration: 100 nM; construct: GST-full length
T1 sequence: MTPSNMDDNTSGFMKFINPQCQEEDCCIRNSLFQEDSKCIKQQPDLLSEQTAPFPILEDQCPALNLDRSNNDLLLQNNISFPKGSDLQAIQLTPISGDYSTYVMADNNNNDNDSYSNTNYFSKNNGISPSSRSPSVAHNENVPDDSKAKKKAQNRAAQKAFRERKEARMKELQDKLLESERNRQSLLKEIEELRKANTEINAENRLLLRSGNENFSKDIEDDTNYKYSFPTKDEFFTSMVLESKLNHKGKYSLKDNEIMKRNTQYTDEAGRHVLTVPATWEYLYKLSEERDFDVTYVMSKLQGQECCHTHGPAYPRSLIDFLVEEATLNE
Method in brief: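 Universal all-10-mer Agilent arrays, double-stranded by primer extension on fresh or once-stripped slides, were probed with about 100-200 nM GST-tagged yeast transcription factors made by PURExpress. Fluorescent anti-GST detected bound protein, and masliner normalised the scans. E-scores from the Universal PBM Analysis Suite were given to each ungapped eight-base word pooled with its reverse complement.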

Row | Sequence | PBM E-score
1 | TAAAAAAA | 0.0893
2 | GTACGTCA | 0.267
3 | CTCTATCC | -0.00886
4 | AATAGATC | 0.08
5 | AGTTATTC | 0.096
6 | AAAGAGAT | -0.0227
7 | ACTAATAT | 0.301
8 | CTACCTTC | 0.0321
9 | AGATATTA | 0.162
10 | AAATATGT | 0.286
11 | CTGTGCCA | -0.119
12 | GGGCCACC | -0.256
13 | GTTAATGA | 0.133
14 | AGCAACGC | -0.0123
15 | CTATATAG | 0.121
16 | GTAATGGA | 0.288
17 | GTACCTAA | -0.0819
18 | AATCGACA | 0.258
19 | AGATAAGG | -0.0911
20 | GCATTCAA | 0.0939
21 | GATATATC | 0.133
22 | CGCCACCA | -0.25
23 | GCAATGTA | 0.0481
24 | CTTATATA | 0.315
25 | GTGAAATA | 0.0605

Row | Sequence | PBM E-score
26 | GCATTAAA | 0.177
27 | TTCAAAAA | 0.0865
28 | GCAATTAA | 0.112
29 | ATTACTTA | 0.257
30 | ATGAATTG | 0.208
31 | ACCTTATC | 0.0868
32 | AATTTCAG | 0.0354
33 | ACTACTAC | 0.0925
34 | AATAAAAT | 0.239
35 | ATCATCAT | 0.139
36 | CAGTAGCA | -0.0517
37 | ATGACTAG | 0.07
38 | TAGAGCAA | -0.0378
39 | GATGAATA | 0.242
40 | ACATAACC | 0.0973
41 | ACTTGGGC | -0.119
42 | GAAATTAA | 0.342
43 | ACATATAC | 0.146
44 | ACTAAATA | 0.29
45 | GCAGAGAC | -0.322
46 | CATACGAC | 0.0835
47 | ACTCCAAT | 0.0453
48 | CCGATTTA | 0.107
49 | AGCCTCAT | -0.158
50 | CCACCCAA | -0.0309

Row | Sequence | PBM E-score
51 | ACTCGCAC | -0.0984
52 | ATTACTCA | 0.299
53 | GCGTAATA | 0.305
54 | AGTCCTAC | -0.125
55 | AATCGCTA | -0.00025
56 | CTCAGACA | 0.087
57 | TAAATATA | 0.297
58 | CGACGTAA | 0.19
59 | AATAATAA | 0.308
60 | ATGAAATA | 0.288
61 | AGCAAAGC | 0.0118
62 | AAAATGGA | 0.309
63 | CTTATCAC | -0.0604
64 | ATAATTCG | 0.242
65 | AGAGATCA | 0.0988
66 | TCTTCAAA | 0.0414
67 | CTTATTTA | 0.11
68 | AACGACAT | 0.202
69 | CAATTGGC | 0.179
70 | AGTCAGGG | -0.185
71 | TGAACAAA | 0.248
72 | CATGAATA | 0.0196
73 | GAATTATA | 0.237
74 | CTATTTGA | 0.27
75 | CACGAAAA | 0.176

Row | Sequence | PBM E-score
76 | AATTACCC | 0.107
77 | ACAACATG | 0.136
78 | AATACAAG | 0.24
79 | AATGGTCA | 0.26
80 | AGTAATAA | 0.254
81 | CCAAGACG | -0.148
82 | GATATGGA | 0.263
83 | ATGACGTA | 0.277
84 | CCAGTTCG | -0.114
85 | ATGGTTAA | 0.0266
86 | GCATGGGA | -0.197
87 | CCCTTGAC | -0.0534
88 | CGCTCAAG | -0.114
89 | GGATCAAA | 0.111
90 | ATATAATG | 0.2
91 | CACATAAG | 0.053
92 | TAATGAAA | 0.218
93 | GCAGTGTA | 0.0324
94 | ATATTATC | 0.149
95 | AAGCATTA | 0.106
96 | AACTTCGG | 0.13
97 | AATGCGCA | 0.295
98 | ACAAAACA | 0.202
99 | ACCCCTCT | -0.251
100 | AATTGTTG | 0.0159

Row | Sequence | PBM E-score
101 | ATAATTTG | 0.294
102 | GAGCCACA | -0.104
103 | ACCATATG | 0.122
104 | AGTGGAAC | -0.0961
105 | CATATTGA | 0.0743
106 | AAAAACAA | 0.28
107 | AGTCGACT | 0.277
108 | CGAGAGTA | 0.0233
109 | AAAGCTGT | 0.15
110 | GTTTATTA | 0.268
111 | CTTTTGCA | 0.227
112 | CGCGACAA | 0.272
113 | CAAATGAC | 0.0524
114 | CCTAAATA | -0.122
115 | AAAGATCT | -0.0503
116 | GATAACAA | 0.0894
117 | GTCATTAA | 0.3
118 | AATTCACA | 0.238
119 | CATAATCA | 0.271
120 | CGTTGAAC | -0.07
121 | CTCGGTAA | 0.053
122 | TAATTGCA | 0.195
123 | ATAGGGCC | -0.174
124 | CTATTAAA | 0.135
125 | TCATTCGA | 0.195

Row | Sequence | PBM E-score
126 | ACCAATAG | -0.0827
127 | ATATTACA | 0.226
128 | GAAAATTA | 0.207
129 | TCAACTGA | 0.0958
130 | CACCTGGG | -0.178
131 | AATGCAAA | 0.262
132 | ACTAATTC | 0.178
133 | TATCAACA | 0.123
134 | GGTCAGTA | -0.139
135 | CCTAAGGC | -0.38
136 | AGCGCACG | -0.0432
137 | GTATTTGA | 0.137
138 | ACTTAAGT | 0.193
139 | CCAATGCC | -0.162
140 | CATCAACA | 0.255
141 | AATATCAG | 0.121
142 | CTTTGTAA | 0.27
143 | GAGTGGAC | -0.0806
144 | ACTTCCGG | 0.0969
145 | AACAGTCG | -0.0471
146 | GCTAATAA | 0.144
147 | TCGATTAA | 0.308
148 | ACTGGACC | -0.196
149 | GAAGCCTC | -0.198
150 | CTGTAATA | 0.113

Row | Sequence | PBM E-score
151 | TATGAATA | 0.266
152 | GACCAGAA | -0.00826
153 | ACTGGTAA | 0.184
154 | CATCTCAA | 0.108
155 | TATAATCA | 0.265
156 | ATTGTCCG | 0.216
157 | CGGTGTGA | 0.115
158 | CCCATTAA | -0.108
159 | GTCCTATA | -0.0462
160 | CCAGTGTC | -0.1
161 | GATAAATA | 0.233
162 | GTTCATAA | 0.0365
163 | CTGCGATC | -0.0633
164 | AATTTACA | 0.155
165 | ACGCACCC | -0.243
166 | ACAGAGGT | -0.0174
167 | GCAAATCC | 0.156
168 | CGAACAAG | 0.0425
169 | CCAGTTAA | 0.143
170 | GGAGCCTA | -0.0407
171 | ACAGGGTG | -0.126
172 | CGAATATA | 0.148
173 | ATATATTG | 0.0595
174 | GGTAGTCA | -0.176
175 | CGATATTC | 0.0953

Row | Sequence | PBM E-score
176 | AATAAAAA | 0.27
177 | ACGTGTTG | 0.0914
178 | ATAAAATG | 0.276
179 | CAGTAAGC | 0.0593
180 | AATGCATT | 0.258
181 | CCCGACCG | -0.3
182 | CTACGTCA | -0.0902
183 | CTAATAAC | 0.15
184 | GTAGTCAA | -0.0796
185 | ATCATATC | 0.193
186 | ATCGGAAA | 0.112
187 | AAATAAGT | 0.145
188 | AAGATAAC | 0.111
189 | ACTGAAAG | 0.114
190 | ACAGAAAC | 0.285
191 | TAATGACA | 0.197
192 | ATTATTTA | 0.289
193 | TTCTGAAA | 0.145
194 | AATTTGCG | 0.0563
195 | AGCCCGCA | -0.123
196 | AGTTGTGA | 0.108
197 | CTCTATAC | -0.129
198 | ATGTAATG | 0.151
199 | GTGCCCAA | -0.0496
200 | TAGCGGAA | -0.00131

Row | Sequence | PBM E-score
201 | TGGTATAA | 0.268
202 | AGTGAGTA | 0.271
203 | ATTTGACG | 0.138
204 | CCAGTAAG | -0.0333
205 | AAACACTC | 0.0568
206 | ACGAACTC | 0.0654
207 | CAGAGAAG | -0.127
208 | ATGATTAG | 0.124
209 | GGCTTGAA | 0.0362
210 | AAGAATAT | 0.0717
211 | ATTAGTGC | 0.299
212 | CGTAAATA | 0.262
213 | TATAGATA | 0.0759
214 | TAGGCCCA | -0.198
215 | AGCCCAGA | -0.0938
216 | AGAGACGC | 0.0051
217 | CATAGCAC | 0.0592
218 | AACTCAAA | 0.187
219 | AGTAAGTA | 0.221
220 | CTCTAGAA | -0.214
221 | GTTTAAAA | 0.0984
